Data on 27 molecules can be found in PubChem BioAssay AID1671193 (National Center for Advancing Translational Sciences (NCATS), 2021).

Each structure is given as a SMILES string. Hit rate of the full screen: of about 150,000 compounds, about 180 (0.12%) were called active. About 6% were inconclusive and are not listed. This is one part of a sample in which actives are shown more often than they occur. Values without a mark were called inactive. Calls come from the whole dose curve; as a rule, active = well fitted cell-killing curve with a large enough effect; inconclusive = small, poorly fitted or top-dose-only effect, or effect the other way; inactive = flat fitted curve, though single readings scatter.
Potency is the fitted concentration of half-maximal effect.

The test can be described thus: GF-AFC viability counterscreen for inhibitors of alpha-synuclein gene (SNCA) expression. Note: nearly all actives have a fitted effect of over 30% in size. To be noted: HEK-293-SNCA-luc viability, GF-AFC fluorescence, 24 h; series mostly up to 57.1 µM; activity change, negative = cytotoxicity: at the top concentration. The text has this: Assay Submitter (PI): Daniel R. Scoles Ph.D.
Department of Neurology, University of Utah, Salt Lake City, Utah
Accumulation of alpha-synuclein is a main underlying pathological feature of Parkinson's disease (PD) and alpha-synucleinopathies, for which lowering expression of the alpha-synuclein gene (SNCA) is a potential therapeutic avenue. Using a cell-based luciferase reporter of SNCA expression we performed a quantitative high throughput screen (qHTS) of 155,885 compounds in dose response. The screening assay was generated using genome editing to insert the luciferase gene downstream and in frame of the SNCA gene in HEK-293 cells (1). A viability counterscreen using GF-AFC was used to eliminate cytotoxic and false positive compounds. After in silico analysis (clustering, removal of frequent hitter nuisance chemotypes), inhibitor compounds from the primary screen were selected for follow up and re-tested at 11-doses in the SNCA-luc cells (luciferase and GF-AFC confirmation), and in CMV-luc expressing cell line to flag general transcriptional repressors.
Described herein are the results of the GF-AFC viability counterscreen for SNCA inhibitors; inactivity (no decrease in fluorescence signal, not cytotoxic) is the desired output for this assay.
1. Dansithong, W., Paul, S., Scoles, D. R., Pulst, S. M., and Huynh, D. P. (2015) Generation of SNCA Cell Models Using Zinc Finger Nuclease (ZFN) Technology for Efficient High-Throughput Drug Screening. PLoS ONE 10, e0136930.
SEQUENCE No. (e.g., 1, 2, 3, etc.); […] (e.g., Cells, Incubation, Reagent, etc.); VALUE; DESCRIPTION
1; Cells; 4 uL; Dispense 1500 HEK-293-SNCA-luc cells/well into Greiner 1536-well white / solid bottom tissue culture treated plate. The plate was covered with metal lids with gas-exchange holes.
2; Incubate; 24 hours; Incubate at 37C, 5% CO2, 95% RH.
3; Compounds; 23 nL; Compounds and controls were transferred via a Kalypsys Pin Tool (Wako USA) equipped with a 1536-slotted pin array. The plate was covered with metal lids with gas-exchange holes.
4; Incubate; 24 hours; Incubate at 37C, 5% CO2, 95% RH.
5; Dispense; 1 uL; Dispense Gly-Phe-7-amino-4-trifluoromethylcoumarin (GF-AFC, prepared at 125 uM in PBS) was added. The plate was covered with metal lids with gas-exchange holes.
6; Incubate; 30 min; Incubate at 37C, 5% CO2.
7; Detector; Fluorescence; Measure fluorescence with ViewLux microplate reader (PerkinElmer) equipped with 405/10 excitation and 540/25 emission filters.
8; Dispense; 3 uL; Dispense ONE-Glo ([…]) lucifase detection reagent was added to each well. Plates were covered with metal lids with gas-exchange holes.
9; Incubate; 15 min; Incubate at room temperature.
10; Detector; Luminescence; Measure luminescence with ViewLux microplate reader (PerkinElmer) equipped with clear filters.
NOTES (numbers refer to sequence above)
1; HEK-293-SNCA-luc were cultured and suspended in phenol-red free DMEM (4.5 g/L glucose, 25 mM HEPES, cat #21063 (Thermo)).
3; Compounds were added to the assay plate in an 11-point intra plate dose response, 1:3 titration in DMSO with a final concentration range of […]. Vehicle-only plates, with DMSO being pin-transferred to every well, were inserted at the beginning of screening runs to confirm expected assay performance. Activity was normalized to wells containing medium only (-100% activity, full inhibition) and SNCA-luc cells treated with DMSO vehicle control (0% activity), contained on the same plate as test samples.
10; Signals were analyzed, and dose-response curves were fit using the Hill equation. Compounds in curve classes -1.1, -1.2, -2.1, -2.2 in the SNCA-luc assay were considered active. Compounds were eliminated from further consideration if also active (curve class -1.1, -1.2, -1.3, -1.4, -2.1, -2.2, -2.3, -2.4) in the GF-AFC cytotoxicity assay.
Background: Counterscreens check selectivity or assay interference.
In the case of `COc1ccc(C(=O)N2C(C(=O)NCC(C)C)COC23CCN(C(=O)C2CCC2)CC3)cc1` (configuration not stated), the “activity change, negative = cytotoxicity” value is 4.16%.
Turning to `COc1ccc(-c2nc(C(C)C)nc3c2CCN([S+](=O)([O-])c2cccc(C(F)(F)F)c2)CC3)cc1`, the “activity change, negative = cytotoxicity” value is -10.8%.
In the case of `Cc1ccc(NC(=O)CN2CC3CC(C2)[C@H]2CCCC(=O)N2C3)cc1` (some centres not stated), the “activity change, negative = cytotoxicity” value is -2.58%.
On the same count and under the same terms, the result for `CCN1CCN(C(=O)c2cn3cc(-c4ccc(C(F)(F)F)cc4)sc3n2)CC1` reads 4.72%.
In the case of `CCOc1ccc(C(=O)N2C[C@@H](CO)[C@H](c3ccncc3)C2)cc1`, the “activity change, negative = cytotoxicity” value was 7.42%.
Still for that read-out and setting: for `Cc1ccc(C(=O)N2C[C@@H](CO)[C@H](c3ccncc3)C2)c(C)c1` the value was -0.327%.
The same measure, in the same setting: the result for `CCCNC(=O)N1CCC2(CC1)CC(C(=O)N1CCOCC1)N(C)C2` (configuration not stated) reads -3.1%; that for `CCOc1ccc(CC(=O)N2CCC(C3CCN(C(=O)NC)CC3)C2)cc1` (configuration not stated), 6.55% [at 12.5 µM].
The same measure, in the same setting: the result for `O=C(NCc1ccc(F)cc1)N1CCC2(CC1)CC(OCC1CC1)CCO2` (configuration not stated) reads 4.57% [at 12.5 µM]; that for `COCC(=O)N[C@H]1C[C@H]2C(=O)Nc3ccc(/C=C/c4ccc(OC)cc4)cc3C(=O)N2C1`, -2.8%.
As to `CCCCS(=O)(=O)c1oc(-c2cccs2)nc1S(=O)(=O)c1ccccc1`, the Potency was 12.6 µM (active).
`c1cn(-c2ccc(N3CCCCCC3)nc2)c(-c2cc3n(n2)CCCNC3)n1`: the “activity change, negative = cytotoxicity” value was 7.54%.
Still for that read-out and setting: for `Cc1ccc(CN2CCCN(Cc3ccncc3)C(c3ccccc3)CC(=O)NCC2)s1` (configuration not stated) the value was 1.35%; for `CC(C)c1ccc(S(=O)(=O)N2CCc3nn(C)c(=O)n3CC2)cc1`, 4.59%; for `CCCCS(=O)(=O)N1CCCC(Cn2c(C3CC3)nc3cccnc32)C1` (configuration not stated), -2.74%.
Still for that read-out and setting: for `O=C(c1ccoc1)N1CCC(N2C(=O)[C@H]3CN(Cc4ccccc4)C[C@H]3C2=O)CC1` the value was 14.6%; for `CSCC(=O)N1CCC2(CC1)CC(c1ccccc1)CN(C)C2` (configuration not stated), 0.187%.
The same measure, in the same setting: the result for `O=C(NC[C@H]1OC[C@@H](NCc2ccccn2)[C@@H]1O)C1CCCC1` reads -11.2% [at 87.6 µM]; that for `CC(C)NC(=O)N1CC(Oc2ccc(-c3noc(-c4cccnc4)n3)cc2)C1`, -29.9%.
For the molecule `O=C1CCC2(CCN(Cc3ccc4[nH]ccc4c3)CC2)CN1CCc1ccccc1`, the “activity change, negative = cytotoxicity” value is -9.99%.
Still for that read-out and setting: the result for `COc1ccc(CNC[C@H]2O[C@H](Cc3cc(-c4ccc(OC)cc4)on3)CC[C@@H]2O)cc1` reads 3.22%; that for `O=C(Nc1cccc(Cl)c1)C1CCCN(c2ccnc3ccnn23)C1` (configuration not stated), -11%.
As for `O=C1CC(c2ccccc2)N(Cc2cn[nH]c2-c2ccc(F)cc2)CCCCCN1` (configuration not stated), the “activity change, negative = cytotoxicity” value was -15.3%.
As to `COC[C@@H]1[C@H](NC(=O)C2(Cn3ccnc3)CC2)[C@@H]2CCO[C@H]12`, the “activity change, negative = cytotoxicity” value is 0.192%.
Same read-out and setting: the result for `CN(Cc1cccnc1)C1CN(C(=O)Nc2ccccc2F)C1` reads -21%.
On the same count and under the same terms, the result for `Cc1noc(C)c1CNC(=O)[C@H]1CN(Cc2ccccc2)C[C@H]1C(=O)O` reads -8.06%; that for `O=C(c1cccc(C(F)(F)F)c1)N1C[C@@H](CO)[C@H](c2ccccn2)C1`, 0.505%.
